Source: PubChem (several laboratories)
Beta cell apopt – inhibitors of cytokine-induced beta cell apoptosis, primary screen, luminescence; INS-1E cytokine-induced death, ATP luminescence, 48 h; percent of positive-control rescue, neutral wells zero; protection from apoptosis, % (test concentration not listed); actives 0.8% (n = 300,000);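 active = Every replicate reaches about 75%, or at least half do and their mean reaches it too, limit read from the data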;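 note: 0% = cytokine-treated negative control wells and 100% = positive control rescue; higher means more ATP so stronger rescue from cytokine killing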
Gli-Sufu block – Gli-Sufu pathway antagonists, primary screen, luciferase luminescence, Sufu-KO-LIGHT cells, uHTS; Sufu-KO-LIGHT fibroblasts, Gli luciferase reporter luminescence; inhibition, % at 5 µM; actives 0.74% (n = 340,000); AID 588413, 2011;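 active = inhibition above about 55%, limit read from the data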;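 note: 0% = DMSO-treated cells and 100% = wells with medium but no cells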
MPTP block – mitochondrial permeability transition pore inhibitors, primary screen, biochemical, isolated mouse mitochondria, absorbance; Ca2+ swelling absorbance, 30 min; actives 1.4% (n = 360,000); inhibition, % at 10 µM;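 active = inhibition of 50% or more, scaled per plate between neutral and stimulator controls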;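 note: 0% = DMSO wells given calcium and 100% = 1 mM EGTA wells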
Mdm2 MdmX PPI – inhibitors of human Mdm2-MdmX association, primary screen, cell-based, luminescence, split luciferase, SaOS-2, uHTS | inhibition, % at 8 µM | actives 3% (n = 330,000) | SaOS-2 split-luciferase Mdm2/MdmX complementation | AID 485346, 2010 | Protein Mdm4 (Homo sapiens) + E3 ubiquitin-protein ligase Mdm2 (Homo sapiens), …;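 active = inhibition of at least 50% at 8 µM in the primary screen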
CSC inhib – cancer stem cell viability inhibitors, primary screen, luminescence. cancer stem cell-like cells viability. inhibition, % at 7.5 µM. actives 1.1% (n = 300,000). AID 2717, 2010; in the data active = inhibition above about 75%; tested in HMLE shEcad cells
NR3A LBD binder – binders of NR3A ligand-binding domain, primary screen, biophysical, differential scanning fluorimetry, uHTS; Glutamate receptor ionotropic, NMDA 3A (GRIN3A) ligand-binding domain; NR3A LBD differential scanning fluorimetry, Tm shift; 0% = protein alone, 100% = glycine-bound protein; Tm shift relative to glycine control, % at 25 µM; actives 2.5% (n = 340,000);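 active = melting temperature shift of at least 10% of the positive control shift, at one fixed dose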
The depositor's hits bear a star; . = not tested or not shown. A selection: hits, their analogues and other compounds. The true share with any hit is near 6.6%.

SMILES	Beta cell apopt	Gli-Sufu block	MPTP block	Mdm2 MdmX PPI	CSC inhib	NR3A LBD binder
CN(Cc1ccccc1)C(=O)c1ccc(NC(=O)Cc2ccc(NC(=O)C3CCN(C(=O)CCc4ccccc4)CC3)cc2)cc1	.	16	0	.	.	13*
COc1cc2c(cc1OCc1ccccc1)/C(=C/C(=O)OCc1ccccc1)OC2	.	.	1	.	.	.
Cc1ccc(/C=C2/NC(=O)N(c3ccccc3)C2=O)o1	-6	-36	4	-6	12	-4
O=S(=O)(Nc1ccc(-c2nnc(SCc3ccc(Cl)cc3)o2)cc1)c1ccccc1	-11	-2	8	16	92*	14*
NC(=S)N/N=C\c1ccc(-c2cccc(Cl)c2Cl)o1	7	7	0	22	61	27*
COc1ccccc1N(Cc1ccccc1)S(=O)(=O)c1cccc(C(=O)O)c1	-4	3	-4	1	-13	2
NC(N)=NCCCC(NC(=O)c1ccccc1)C(=O)Nc1ccc([N+](=O)[O-])cc1 (stereo unspecified)	-2	0	1	7	-9	16*
C/C(=N\O)C1(C)N(O)C(C)(C)C(c2ccco2)=[N+]1[O-] (stereo unspecified)	-3	-7	2	1	.	-3
Cc1ccc(NC(=O)COC(=O)C2CCC2)cc1S(=O)(=O)N1CCCCC1	-2	-7	0	10	-11	2
CCCCn1c(N)c(N(CC)C(=O)C2CCC2)c(=O)[nH]c1=O	-9	-10	0	-32	.	-2
CC1(C)C2CCC(C2)C1(C)NC(=O)CNC1CCCCC1 (stereo unspecified)	-2	3	2	31	-6	0
Clc1ccc(CSc2nnc(-c3c[nH]c4ccccc34)o2)cc1	-14	-22	9	17	26	27*
COc1ccccc1/C=C/C(=O)c1ccccc1	4	-10	0	.	-2	-2
CCCNC(=O)c1c(C)cc(=O)oc1C	-3	-4	-1	-19	-2	-1
O=C(O)c1ccc(CSc2nnc(-c3ccc(Cl)cc3)o2)cc1	1	22	0	-22	-27	-2
COc1ccc(-c2cn3ccccc3n2)cc1	6	-78	2	-80	1	26*
O=C(Nc1cc(Cl)ccc1O)c1cc2n(n1)C(C(F)(F)F)CC(c1ccc3c(c1)OCO3)N2 (stereo unspecified)	8	10	2	27	30	23*
COc1ccc(C(=O)N(C)CCCC2CCCC2)cc1OC1CCN(C(C)=O)CC1	-2	10	-2	2	22	-2
NS(=O)(=O)c1cccc(NC(=O)CCSc2ccc(Cl)cc2)c1	-22	3	1	22	-10	-13
CCCn1c(=O)c2ccccc2n2c(Sc3nnnn3-c3ccccc3)nnc12	-18	18	1	4	8	1
Cc1ccc(NC(=O)c2cccc(NC(=O)/C=C/c3ccco3)c2)cc1C	6	9	-3	-10	39	15*
O=C(Nc1nc(-c2ccccn2)cs1)c1ccc2c(c1)OCCO2	5	-80	-1	-32	26	-10
Cn1nc(C(=O)N2CCN(c3ccc([N+](=O)[O-])cc3)CC2)c2c1-c1ccccc1S(=O)(=O)C2	0	29	-2	-1	-3	0
CCN(CC)c1ccc(C(=C2C=CC(=[N+](CC)CC)C=C2)c2ccccc2)cc1	.	92*	-9	.	.	-88
O=C(CSc1nnc(-c2ccccc2)c2ccccc12)NCC1CCCO1 (stereo unspecified)	0	.	0	-9	.	.
SMILES	Beta cell apopt	Gli-Sufu block	MPTP block	Mdm2 MdmX PPI	CSC inhib	NR3A LBD binder
CC(C)=CCc1c(O)ccc2c1OC(c1ccc(O)c(O)c1)CC2=O (stereo unspecified)	0	17	3	7	45	-4
CCN(CC)CCC(=O)Nc1cccc2c1C(=O)c1ccccc1C2=O	98*	-12	5	46	25	-1
Nc1ccc(C23CC4CC(CC(O)(C4)C2)C3)cc1	-6	8	-1	12	5	17*
O=C(c1ccc(COc2ccc3ccccc3c2)o1)N1N=C(C(F)F)CC1(O)C(F)F (stereo unspecified)	14	3	6	34	29	20*
Oc1ccc(/C=C/c2ccc3ccccc3n2)cc1	12	-31	2	-27	8	19*
Cc1ccc(S(=O)(=O)C(C#N)c2nc3ccccc3nc2N2CCC(C)CC2)cc1 (stereo unspecified)	.	-5	1	.	.	-6
Cc1ccsc1/C=N/NC(=O)c1nnn(-c2nonc2N)c1CN(C)c1ccccc1	-6	-1	0	17	20	2
CC(=O)Nc1ccc(N2CCOCC2)c(S(=O)(=O)Nc2ccccc2Cl)c1	.	.	1	.	.	.
COc1ccc2nc(NC(=O)CSc3nc4ccccc4o3)sc2c1	2	3	-7	39	.	15*
CNC(=O)c1c(NC(=O)CCS(=O)(=O)c2ccc(Cl)cc2)sc2c1CCN(C(=O)OC)C2	.	-2	0	22	0	10*
C/C(=N/NC(=O)CNC(=O)c1cccc(F)c1)c1ccc2c(c1)CCCC2	4	2	-1	6	-4	-1
COC(=O)Nc1nnc(Cc2ccc(Cl)cc2)s1	-3	-6	0	0	0	1
Cc1nc(NC(=O)c2ccco2)sc1-c1csc(Nc2ccc(Cl)cc2)n1	7	4	-1	19	91*	8
CCOC(=O)CSc1ncc(-c2ccccc2)cn1	-1	11	1	-11	-4	-2
O=C(Nc1cccc(S(=O)(=O)N2CCCCC2)c1)c1ccc([N+](=O)[O-])o1	-11	-11	9	30	78*	-1
Cc1ccc(S(=O)(=O)N2CCCc3cc(NC(=O)c4c(F)cccc4F)ccc32)cc1	5	41	0	13	-8	5
CCOC(=O)C(CC1=CS(=O)(=O)c2ccc(Cl)cc21)(NC(C)=O)C(=O)OCC	.	.	2	.	.	.
CCCCCn1c(NC(=O)c2ccco2)c(S(=O)(=O)c2ccc(C)cc2)c2nc3ccccc3nc21	-3	6	40	17	71	15*
CCN(c1ccccc1)S(=O)(=O)c1ccc(Cl)c(NC(=O)COC(=O)c2cc(O)c3ccccc3c2O)c1	79*	.	.	17	103*	.
N#Cc1c(SCC(=O)Nc2nc3ccc(Br)cc3s2)sc2c(O)cc(=O)[nH]c12	3	10	-1	2	-2	18*
CCC(C(=O)OCC(=O)c1c(N)n(CC(C)C)c(=O)n(C)c1=O)c1ccccc1 (stereo unspecified)	19	47	2	11	15	1
